The values below come from ChEMBL document CHEMBL3988442, “University of Dundee, Small-Polar-MMV Screening Library” (2021).

About 13,000 (27%) of roughly 48,000 compounds showed an effect of 50% or more. The list shows a part of the results.

This assay deals with Wolbachia pipientis. The experiment in a line: Anti-Wolbachia Cell-Based Screen. The format is functional. Set-up: scale not given: in the data most compounds retested in dose-response had high values. The following applies: 5 µM.
For the compound `CC1CCCCN1c1nc2c(c(=O)[nH]1)CCN(Cc1cccnc1)C2` (stereo not given), the “Percent Effect” value came to -7.907%.

In the case of `CCCC(O)CN1CC(C)(C)CN(C(=O)c2ccccc2)CC1=O` (stereo not given), the “Percent Effect” value worked out at 122.4%.

Consider `CCC(NCc1cccc(Cl)c1)c1ccccc1OCC(=O)NC` (stereo not given), for which the “Percent Effect” value is -3.101%.

Turning to `CCOCc1nc2c(c(N3CC=CC3)n1)CCN(Cc1ccco1)CC2`, the “Percent Effect” value is on record as -6.095%.

Consider `CCN1C(=O)CO[C@@H]2CN(C(=O)C3CCOCC3)C[C@H]21`, for which the “Percent Effect” value is given as 7.95%.

Consider `CCc1c(C)sc2ncnc(N3CC[C@@H](N4CCC(O)CC4)[C@H](O)C3)c12`, for which the “Percent Effect” value is listed as -2.578%.

`CN1CCN(c2cc(CNC(=O)c3ccc(=O)n(C)c3)ccn2)CC1`: the “Percent Effect” value was 6.282%.

On to `CN(C)CCN1C[C@@H]2CN(S(=O)(=O)c3ccccc3)C[C@@H]2C1=O.O=C(O)C(F)(F)F`, for which the “Percent Effect” value came out at 104.5%.

Turning to `CCCN1C[C@H]2CC[C@@H]1CN(c1nnc(C(C)C)s1)C2`, the “Percent Effect” value came out at 100.1%.

Consider `O=C(c1n[nH]c2c1CCC2)N1CCCC1c1nc(-c2ccccc2)no1` (stereo not given), for which the “Percent Effect” value is listed as 8.692%.

As to `COc1ccccc1OCc1cc(C(=O)N2C[C@H](O)[C@@H](N(C)C)C2)n[nH]1`, the “Percent Effect” value turned out to be 14.49%.

Regarding `CC(=O)c1cccc(NC(=O)Cn2cnc(-c3ccccc3)cc2=O)c1`, the “Percent Effect” value was -1.653%.

For the compound `Cc1nc(CN2C[C@@H]3CN(c4ncc(F)cn4)C[C@@H]3C2=O)cs1.O=C(O)C(F)(F)F`, the “Percent Effect” value is -12.56%.

Regarding `CCC[C@@H]1CN(C(=O)c2ccccc2C(C)=O)C[C@H]1N(C)C`, the “Percent Effect” value was 5.199%.

As to `Cn1ccnc1CN1CCCN(C(=O)c2ccc3c(c2)OCO3)CC1`, the “Percent Effect” value is on record as 100.5%.

For `CCS(=O)(=O)N(C)C1CCN(C(=O)c2ccc(C)c(C)c2)CC1`, the “Percent Effect” value came out at -2.68%.

Take `Cn1ccnc1CN1CCCN(C(=O)c2ccc3c(c2)COC3)CC1`: the “Percent Effect” value was -4.984%.

As to `CN1C(=O)C2(CCN(C(=O)c3cccnc3)CC2)c2cccc(F)c21`, the “Percent Effect” value is listed as 5.447%.

Consider `Cc1cc(C(=O)N2CC[C@@H]3CO[C@@H](CN4CCCC4)[C@@H]3C2)no1`, for which the “Percent Effect” value worked out at -4.858%.

Regarding `O=S(=O)(c1ccc(F)cc1)N1CCN(CCCn2ccnc2)CC1`, the “Percent Effect” value is 9.586%.

Consider `Cc1cc(S(=O)(=O)NCC(O)c2sccc2C)ccc1F` (stereo not given), for which the “Percent Effect” value was determined as 4.369%.

In the case of `Cc1cnc(CNCc2cnc(-c3ccccc3C)s2)cn1`, the “Percent Effect” value was found to be 2.85%.

Take `CC(=O)N(Cc1ncc(C)o1)C1CCN(Cc2ccccc2C#N)C1` (stereo not given): the “Percent Effect” value was 110%.

Consider `Cc1cccc(CN2CCC3(CCCN(C(=O)NC(C)C)C3)C2=O)n1.O=C(O)C(F)(F)F` (stereo not given), for which the “Percent Effect” value is -6.059%.

Regarding `OC(COc1ccccc1)CN1CCc2c(ncn2C2CC2)C1` (stereo not given), the “Percent Effect” value is recorded as -5.117%.

Take `CCOCC(O)CN1CCN(C(=O)c2cc(C)ccc2F)CC1` (stereo not given): the “Percent Effect” value came to 114.4%.

Turning to `Cl.O=C(c1ccccc1)N1CCC2(CC1)CNc1c(F)cccc12`, the “Percent Effect” value was 97.7%.

Regarding `Cc1nc(CN(C)C2CCN(CCCOc3ccc(F)cc3)C2)no1` (stereo not given), the “Percent Effect” value is 112.3%.

Consider `CO[C@@H]1CC[C@H]2[C@H]1OCCN2S(=O)(=O)C1CC1`, for which the “Percent Effect” value is listed as 111.8%.

Consider `Cc1cnn(CC2CN(Cc3ccc(C(N)=O)cc3)CCO2)c1` (stereo not given), for which the “Percent Effect” value was 85.4%.

With `O=S(=O)(NCCc1nc(-c2cccnc2)n[nH]1)NCc1ccccc1`, the “Percent Effect” value is recorded as -41.46%.

On to `COc1ccc(OCCN(C)Cc2nc3c(cnn3C)c(=O)[nH]2)cc1`, for which the “Percent Effect” value was found to be 98.39%.

Consider `Cc1cc(C(=O)NCC(F)(F)F)c2c(C3CCCN3)noc2n1` (stereo not given), for which the “Percent Effect” value is 103.2%.

As to `COc1cccc(Nc2nc(C3CCCNC3)c3sc(C)c(C)n23)c1.Cl` (stereo not given), the “Percent Effect” value came to 119.3%.

Turning to `CCOc1ccc(CN(C)C(=O)COc2ccc(C)nc2)cc1`, the “Percent Effect” value came out at -6.842%.

On to `CN(C)C1CCCN(C(=O)c2ccc3sc4c(c3c2)CCNC4=O)CC1` (stereo not given), for which the “Percent Effect” value was -3.9%.

Take `CC(C)n1cnc2c(N3CCCC3)nc(C3CCNCC3)cc21.Cl.Cl`: the “Percent Effect” value is given as -3.823%.

With `CCN(Cc1nc(COC)no1)C(=O)CCn1c(C)cc2ccccc21`, the “Percent Effect” value is recorded as -20.66%.

For `CCS(=O)(=O)NC[C@]12COC[C@H]1CN(CCc1ccccc1)C2.O=C(O)C(F)(F)F`, the “Percent Effect” value is -14.92%.

Take `Cc1ccnc(NC(=O)c2ccc(Br)o2)c1`: the “Percent Effect” value was -3.231%.

With `CCS(=O)(=O)CCN1CCCC1c1noc(C2CC2)n1` (stereo not given), the “Percent Effect” value amounted to -6.058%.

As for `COCCNc1ccccc1CNC(=O)NCc1ccc(C)s1`, the “Percent Effect” value is recorded as -4.597%.

Take `O=C(CCc1ccccc1)N1CCC(c2n[nH]c(C3CC3)n2)CC1`: the “Percent Effect” value is listed as -4.114%.

For `Cc1ccc(CN(c2cc(C)nc3nc(C(F)(F)F)nn23)C2CC2)cc1`, the “Percent Effect” value amounted to 24.27%.

On to `CCCS(=O)(=O)N1CCC2(CCC(=O)N(CCc3ccccc3)C2)CC1`, for which the “Percent Effect” value is listed as 19.11%.

Regarding `COCCC1COC2(CCN(C(=O)C3CCC3)CC2)C1` (stereo not given), the “Percent Effect” value is -7.726%.

For the compound `COc1ccc(OCc2nc3cc4c(cc3c(=O)o2)OCCCO4)cc1`, the “Percent Effect” value was determined as -25.33%.

As for `Cc1ccc(OCC(=O)NS(=O)(=O)c2cccnc2)cc1C`, the “Percent Effect” value is -7.985%.

Regarding `Cc1ccc(O[C@@H]2C[C@H]3CN(C(=O)c4cnccn4)CCN3C2)cc1.O=C(O)C(F)(F)F`, the “Percent Effect” value is given as -2.389%.

Regarding `CC(=O)N1CCC2(CC1)CN(C(C)=O)CC21CCNC1=O` (stereo not given), the “Percent Effect” value is -37.65%.

In the case of `Cc1nn(C)cc1-c1ccnc(N2CCN(c3cnccn3)CC2)n1`, the “Percent Effect” value is given as 17.52%.

`CC(=O)N1CCO[C@@H]2CN(S(=O)(=O)C3CC3)CC[C@@H]2C1`: the “Percent Effect” value worked out at 114.1%.

As for `Cc1cc(C)c(CNC(=O)N2CCOC(c3ccccc3)C2)c(=O)[nH]1` (stereo not given), the “Percent Effect” value was determined as 99.02%.

As to `Cc1cnn(CC(C)NCc2cc(=O)n3cc(C)ccc3n2)c1` (stereo not given), the “Percent Effect” value is on record as 5.917%.

On to `Cc1cc(S(C)(=O)=O)c(C)c(S(=O)(=O)NC2CCCC2)c1`, for which the “Percent Effect” value was 3.251%.
